This is part of a sample that, as a whole, favours compounds with a hit. Of some 83,000 tested, about 20% had one in any assay.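 Plates (96-well) were seeded with cells, treated with compound at one concentration, and incubated for 48 hours before percent growth was determined.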 The source made the active and inactive calls. The calls were made as follows: active = growth percent below 10; inactive = the rest.
Tests used:
Assay in all cases: NCI-60 one-dose screen, 48 h (100 = growth as untreated, 0 = no growth, -100 = all killed)
Conditions in all cases: 10 µM unless noted
DU-145 prostate = test system: DU-145 prostate
K-562 leukemia = test system: K-562 leukemia
MALME-3M melanoma = test system: MALME-3M melanoma
MDA-MB-231 breast = test system: MDA-MB-231 breast
RXF 393 renal = test system: RXF 393 renal
SF-268 CNS = test system: SF-268 CNS
SF-295 CNS = test system: SF-295 CNS
SF-539 CNS = test system: SF-539 CNS
UACC-257 melanoma = test system: UACC-257 melanoma
M14 melanoma = test system: M14 melanoma

Measured: growth

CCCC[n+]1ccc(SCC(=O)n2ccc3ccccc32)c2ccccc21
inactive: DU-145 prostate 94.6% | K-562 leukemia 66.9% | MALME-3M melanoma 95.9% | MDA-MB-231 breast 92.4% | RXF 393 renal 94.9% | SF-268 CNS 101% | SF-295 CNS 96.5% | SF-539 CNS 103% | UACC-257 melanoma 95.7% | M14 melanoma 98.8%

COc1ccc2c(c1)c(-c1nn3cc(-c4ccncc4)nc3s1)cn2C
inactive: DU-145 prostate 93.9% | K-562 leukemia 28.4% | MALME-3M melanoma 89.9% | MDA-MB-231 breast 77% | RXF 393 renal 83.2% | SF-268 CNS 79% | SF-295 CNS 75.3% | SF-539 CNS 84% | UACC-257 melanoma 116% | M14 melanoma 107%

CCOC(=O)Nc1ccc2c(ccn2C(=O)c2cccc(F)c2)c1
inactive: DU-145 prostate 29.5% | K-562 leukemia 14.2% | MALME-3M melanoma 61.7% | MDA-MB-231 breast 52.8% | RXF 393 renal 19.3% | SF-268 CNS 65.8% | SF-295 CNS 19.6% | UACC-257 melanoma 74.4% | M14 melanoma 25.3%
active: SF-539 CNS 0.0722%

C#CCN(C)CCCOc1ccc(NCc2ccc(C(=O)NO)cc2)cc1Cl
inactive: DU-145 prostate 25.7% | K-562 leukemia 15.5% | MALME-3M melanoma 16.9% | MDA-MB-231 breast 35.8% | SF-268 CNS 30.3% | SF-539 CNS 23.9% | UACC-257 melanoma 10.3% | M14 melanoma 29%
active: RXF 393 renal -3.35% | SF-295 CNS 0.985%

O=C(CSc1nc2ccccc2c(=O)n1-c1ccccc1)N/N=C/c1ccc(Oc2ccc(Cl)cc2)cc1
inactive: DU-145 prostate 38.4% | K-562 leukemia 61.2% | MALME-3M melanoma 51.3% | MDA-MB-231 breast 49.2% | RXF 393 renal 42% | SF-268 CNS 87.1% | SF-295 CNS 83.8% | SF-539 CNS 68.5% | UACC-257 melanoma 96.9% | M14 melanoma 48.8%

CC(C)(C)c1cc(NC(=O)Nc2ccc(-c3cn4c5c(sc4n3)CCc3cn(CCCN4CCCCC4)cc3-5)cc2)no1
active: DU-145 prostate -96.4% | K-562 leukemia 3.01% | MALME-3M melanoma -79.1% | MDA-MB-231 breast -77.3% | RXF 393 renal -71.6% | SF-268 CNS -58.2% | SF-295 CNS -53.6% | SF-539 CNS -92.1% | M14 melanoma -93.6%
inactive: UACC-257 melanoma 51.3%

CCOC(=O)c1c(NC(=O)c2cccc(C(F)(F)F)c2)sc2c3c(ccc12)OCN(C)C3
inactive: SF-295 CNS 44.6% | UACC-257 melanoma 30.8%
active: DU-145 prostate -16.8% | K-562 leukemia -64.1% | MALME-3M melanoma -53.9% | MDA-MB-231 breast -95.9% | RXF 393 renal -91.4% | SF-268 CNS -57.3% | SF-539 CNS -0.959% | M14 melanoma -17%

C#CCN(C)CCCOc1ccc(NC(=O)CCCCCCCCC(=O)NO)cc1Cl
inactive: DU-145 prostate 81.7% | K-562 leukemia 40.7% | MALME-3M melanoma 45.9% | MDA-MB-231 breast 89.5% | RXF 393 renal 37.3% | SF-268 CNS 97.8% | SF-295 CNS 50.2% | SF-539 CNS 74.5% | UACC-257 melanoma 42.8% | M14 melanoma 72.9%

CCCCN1C(=O)/C(=c2\sc3n(c2=O)C2C(NN=3)N(CC)C(=O)N2CC)c2cc(C)ccc21 (stereo not given)
inactive: DU-145 prostate 98.7% | K-562 leukemia 79.8% | MALME-3M melanoma 89.3% | MDA-MB-231 breast 79.5% | RXF 393 renal 61.2% | SF-268 CNS 87% | SF-295 CNS 99.6% | SF-539 CNS 67% | UACC-257 melanoma 98.7% | M14 melanoma 107%

COc1cc2cc(Oc3ccc(NC(=O)c4cc(C(F)(F)F)cc(C(F)(F)F)c4)cc3)c(C)nc2cc1OCCN1CCOCC1
inactive: DU-145 prostate 87.1% | K-562 leukemia 26.5% | MALME-3M melanoma 69.7% | MDA-MB-231 breast 75.7% | SF-268 CNS 72.6% | SF-295 CNS 29.7% | SF-539 CNS 59.4% | UACC-257 melanoma 57.3% | M14 melanoma 60.5%
active: RXF 393 renal 1.66%

Cc1ccc(C(=O)Nc2ccc(CNCCN3CCNCC3)c(C(F)(F)F)c2)cc1C#Cc1cnc2cccnn12
active: DU-145 prostate 6.09% | K-562 leukemia -22.2% | MALME-3M melanoma -70.8% | MDA-MB-231 breast -75.6% | RXF 393 renal -90.1% | SF-268 CNS -14.2% | SF-295 CNS -37.4% | SF-539 CNS -83% | UACC-257 melanoma -6.59% | M14 melanoma -64.6%

Nc1cc(C(=O)N/N=C\c2ccc(OC(F)F)c(OC3CCCC3)c2)nn1CC(O)c1ccccc1 (stereo not given)
inactive: DU-145 prostate 105% | K-562 leukemia 88.4% | MALME-3M melanoma 112% | MDA-MB-231 breast 97.5% | RXF 393 renal 96.3% | SF-268 CNS 100% | SF-295 CNS 101% | SF-539 CNS 98.6% | UACC-257 melanoma 104% | M14 melanoma 110%

CCN(CC)S(=O)(=O)c1ccc(-c2nc(C(Cl)Cl)nc3cc(-c4ccc(F)cc4)nn23)cc1
active: MDA-MB-231 breast 1.34% | RXF 393 renal -30.2%
inactive: DU-145 prostate 16% | K-562 leukemia 34.6% | MALME-3M melanoma 57.6% | SF-268 CNS 48.5% | SF-295 CNS 32.6% | SF-539 CNS 18.4% | UACC-257 melanoma 67.7% | M14 melanoma 47.1%

CCc1cccc2c3c(sc12)C(c1ccc(F)cc1)C(C#N)=C(/N=C/c1ccc(Cl)cc1)O3 (stereo not given)
active: RXF 393 renal -7.19% | SF-295 CNS 6.46% | SF-539 CNS -6.53% | M14 melanoma 9.94%
inactive: DU-145 prostate 29% | K-562 leukemia 10.5% | MALME-3M melanoma 57.2% | MDA-MB-231 breast 30.3% | SF-268 CNS 43.5% | UACC-257 melanoma 69.4%

O=C(Nc1ccc(Cl)c(C(F)(F)F)c1)Nc1ccc2c(ccn2C(=O)c2cccc(F)c2)c1
active: SF-295 CNS 5.17%
inactive: DU-145 prostate 24.5% | K-562 leukemia 11.4% | MALME-3M melanoma 56% | MDA-MB-231 breast 87% | RXF 393 renal 28.7% | SF-268 CNS 55.4% | SF-539 CNS 66.7% | UACC-257 melanoma 60.6% | M14 melanoma 56.2%

CCc1nnc(NC(=O)c2cc(-c3ccc(Cl)cc3Cl)oc2C)s1
inactive: DU-145 prostate 93.5% | K-562 leukemia 86% | MALME-3M melanoma 88.3% | MDA-MB-231 breast 91.5% | RXF 393 renal 109% | SF-268 CNS 89.3% | SF-295 CNS 94.2% | SF-539 CNS 92.4% | UACC-257 melanoma 103% | M14 melanoma 93.3%

COc1ccc(/C=N\NC(=O)c2cnn(CC(O)c3ccccc3)c2N)cc1OCc1ccc(Cl)cc1 (stereo not given)
inactive: DU-145 prostate 55.3% | K-562 leukemia 60.2% | MALME-3M melanoma 65.2% | MDA-MB-231 breast 67% | RXF 393 renal 41.8% | SF-268 CNS 91.6% | SF-295 CNS 56.9% | SF-539 CNS 69.4% | UACC-257 melanoma 85% | M14 melanoma 68.4%

Brc1cc(-c2cc(-c3ccc4c(c3)OCCO4)[nH]n2)cs1
inactive: DU-145 prostate 54.2% | K-562 leukemia 15% | MALME-3M melanoma 35.5% | MDA-MB-231 breast 51.6% | RXF 393 renal 47.5% | SF-268 CNS 62.6% | SF-295 CNS 41.7% | SF-539 CNS 41% | UACC-257 melanoma 76.4% | M14 melanoma 35%

CCOP(=O)(OCC)OC[C@]12CCC(C)(C)CC1C1=CC[C@@H]3[C@@]4(C)CCCNC(C)(C)[C@@H]4CC[C@@]3(C)[C@]1(C)CC2 (stereo not given in full)
active: K-562 leukemia 2.53%
inactive: DU-145 prostate 82.6% | MALME-3M melanoma 103% | MDA-MB-231 breast 81.1% | RXF 393 renal 64% | SF-268 CNS 80.2% | SF-295 CNS 99.3% | SF-539 CNS 86.3% | UACC-257 melanoma 98.2% | M14 melanoma 83.3%

O=S(=O)(Oc1ccc(-c2cn3ccoc3n2)cc1)C1CCCCC1
inactive: DU-145 prostate 107% | K-562 leukemia 89.5% | MALME-3M melanoma 103% | MDA-MB-231 breast 105% | RXF 393 renal 122% | SF-268 CNS 108% | SF-295 CNS 93.8% | SF-539 CNS 97% | UACC-257 melanoma 106% | M14 melanoma 104%

N#Cc1c(-c2ccc(F)cc2)cc(-c2c[nH]c3ccccc23)nc1-c1c[nH]c2ccccc12
inactive: DU-145 prostate 106% | K-562 leukemia 105% | MALME-3M melanoma 102% | MDA-MB-231 breast 102% | RXF 393 renal 112% | SF-268 CNS 101% | SF-295 CNS 103% | SF-539 CNS 100% | UACC-257 melanoma 107% | M14 melanoma 97.4%

CN1CCN(c2ccc(Nc3nc(NCCCNS(=O)(=O)c4cccc5ccccc45)c4sccc4n3)cc2)CC1
active: DU-145 prostate -6.73% | K-562 leukemia 5.72% | MALME-3M melanoma -91.6% | MDA-MB-231 breast -29% | RXF 393 renal -87.1% | SF-268 CNS -24.1% | SF-295 CNS -71.8% | SF-539 CNS -92.1% | UACC-257 melanoma -89% | M14 melanoma -81.9%

COC(=O)CCCNCCCn1ccc2cc(NCc3cccc(-c4ccccc4)c3C)ccc21
inactive: DU-145 prostate 86.2% | MALME-3M melanoma 75.2% | MDA-MB-231 breast 68.3% | RXF 393 renal 71.9% | SF-268 CNS 82.9% | SF-295 CNS 64.5% | SF-539 CNS 77.8% | UACC-257 melanoma 81.6% | M14 melanoma 68.1%
active: K-562 leukemia -1.36%

CCCCc1nc2c(N)nc3ccccc3c2n1Cc1ccc(OC)cc1
inactive: DU-145 prostate 83.4% | K-562 leukemia 23.2% | MALME-3M melanoma 87.6% | MDA-MB-231 breast 75.8% | RXF 393 renal 58.4% | SF-268 CNS 81.1% | SF-295 CNS 56.5% | SF-539 CNS 84.2% | UACC-257 melanoma 72% | M14 melanoma 67.3%

C/C(CC1(O)C(=O)Nc2ccccc21)=N\O (stereo not given)
inactive: DU-145 prostate 109% | K-562 leukemia 99.6% | MALME-3M melanoma 96.2% | MDA-MB-231 breast 94.8% | RXF 393 renal 103% | SF-268 CNS 98.3% | SF-295 CNS 98.6% | SF-539 CNS 94.7% | UACC-257 melanoma 105% | M14 melanoma 97.9%

Clc1ccc2[nH]cc(-c3nn4cc(-c5ccncc5)nc4s3)c2c1
inactive: DU-145 prostate 53.1% | K-562 leukemia 49% | MALME-3M melanoma 26.9% | MDA-MB-231 breast 50.8% | RXF 393 renal 79% | SF-268 CNS 39.1% | SF-295 CNS 71% | SF-539 CNS 25.8% | UACC-257 melanoma 90.7% | M14 melanoma 67.7%

— PubChem BioAssay (NCI)
